Results taken from PubChem BioAssay.
Calls of active or inactive are those of the source.

Experiments:
[1] = molecular target: Albumin (Bos taurus) (UniProt P02769); test: compounds binding labelled BSA control protein – biochemical, small-molecule microarray, Alexa647 label, 635/667 nm fluorescence, artefact control for SMM control protein annotation, profiling panel (AID 1118); conditions: BSA-A647 binding, fluorescence 635 nm, higher = more signal;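 note: score merges 667 nm emission intensity and signal-to-noise per printed compound spot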
Chain of Albumin (Bos taurus) (P02769 whole entry, looked up): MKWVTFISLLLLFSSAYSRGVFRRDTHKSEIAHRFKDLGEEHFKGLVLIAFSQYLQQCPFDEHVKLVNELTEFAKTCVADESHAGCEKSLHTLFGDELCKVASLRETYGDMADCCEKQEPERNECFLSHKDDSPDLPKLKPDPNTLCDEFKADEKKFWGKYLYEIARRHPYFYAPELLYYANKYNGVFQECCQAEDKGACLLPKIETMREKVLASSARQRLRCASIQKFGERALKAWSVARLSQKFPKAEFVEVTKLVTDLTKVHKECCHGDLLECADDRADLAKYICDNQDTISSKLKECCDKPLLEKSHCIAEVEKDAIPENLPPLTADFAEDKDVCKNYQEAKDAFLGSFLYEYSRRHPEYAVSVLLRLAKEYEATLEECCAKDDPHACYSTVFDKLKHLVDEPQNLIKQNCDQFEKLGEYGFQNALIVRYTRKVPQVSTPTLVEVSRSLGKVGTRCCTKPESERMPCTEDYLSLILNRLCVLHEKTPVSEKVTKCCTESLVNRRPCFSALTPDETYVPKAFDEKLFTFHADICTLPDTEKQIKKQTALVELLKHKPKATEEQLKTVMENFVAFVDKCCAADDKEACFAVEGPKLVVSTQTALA

[2] = probe aXIP binding to arrayed compounds – biochemical, NeuroSMM set, 635/667 nm fluorescence, primary screen (AID 1119); conditions: small-molecule microarray, higher = more signal, called active from +8 up or from −8 down;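 note: probe is the protein aXip251-270 applied at 1 µg/mL to compound-printed slides; binding of probe to printed compounds measured as 667 nm fluorescence plus signal to noise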
[3] = probe aNOTCH3 binding on compound microarray – biochemical, small-molecule microarray, 635/667 nm fluorescence, primary screen (AID 1120); conditions: higher = more signal;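 note: probe is a biotin-tagged antibody raised against NOTCH3 rather than NOTCH3 protein; score merges spot fluorescence near 667 nm with spot signal to noise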
[4] = probe aNOTCH2 binding on compound microarray – biochemical, small-molecule microarray, 635/667 nm fluorescence, primary screen (AID 1121); conditions: higher = more signal;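 note: score merges feature fluorescence read at 667 nm with its signal to noise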
[5] = molecular target: Carbonic anhydrase 2 (Homo sapiens) (UniProt P00918); test: compounds binding carbonic anhydrase 2 – biochemical, small-molecule microarray, Alexa647-labelled CAII, profiling panel (AID 1122); conditions: CAII-A647 binding fluorescence, higher = more signal
[6] = COS7 lysate on small-molecule microarray, probe aHis, 635 nm (AID 1123); conditions: COS7 cell lysate, fluorescence, higher = more signal;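 note: z-score combines 667nm fluorescence intensity with signal-to-noise per printed compound spot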
[7] = probe aLAP1 signal on lysate-treated microarray – cell lysate, small-molecule microarray, COS7 lysate, primary screen (AID 1124); conditions: probe aLAP1, fluorescence, higher = more signal;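 note: lysate comes from COS7 cells expressing LAP1 and is applied at 0.3 µg/mL; score merges spot fluorescence near 667 nm with signal-to-noise over triplicate slides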
[8] = test system: Sam68 (KHDRBS1); test: compounds binding KHDRBS1 protein – biochemical, small-molecule microarray, 635 nm fluorescence, primary screen (AID 1125); conditions: higher = more signal;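 note: score merges 667 nm channel intensity with signal to noise over triplicate slides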
[9] = test system: Chordin-like protein 2 (CHRDL2); test: compounds binding chordin-like 2 – biochemical, small-molecule microarray, 635 nm fluorescence, primary screen (AID 1126); conditions: fluorescence 635 nm, higher = more signal;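 note: printed compound slides probed with Chrdl2 protein at 4 µg/mL for 1 h at 4 C; score merges 667 nm emission intensity with signal to noise over three replicate slides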
[10] = molecular target: Concanavalin-A (Canavalia ensiformis) (UniProt P02866); test: compounds binding concanavalin A lectin – biochemical, small-molecule microarray, Alexa647 label, 635 nm, artefact control for SMM control protein annotation, primary screen (AID 1127); conditions: ConA-A647 binding fluorescence, higher = more signal;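 note: z combines 667 nm emission intensity with signal-to-noise across three replicate slides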
Chain of Concanavalin-A (Canavalia ensiformis) (P02866 whole entry, looked up): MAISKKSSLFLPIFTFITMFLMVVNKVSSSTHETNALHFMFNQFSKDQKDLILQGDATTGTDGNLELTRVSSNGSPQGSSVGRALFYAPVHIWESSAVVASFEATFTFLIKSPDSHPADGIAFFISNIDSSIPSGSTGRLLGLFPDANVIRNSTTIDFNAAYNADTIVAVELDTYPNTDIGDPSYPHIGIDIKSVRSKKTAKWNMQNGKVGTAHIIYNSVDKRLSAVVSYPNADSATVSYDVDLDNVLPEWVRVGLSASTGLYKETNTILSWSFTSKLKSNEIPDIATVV

Row | Structure (SMILES) | composite z-score [1] | composite Z-score [2] | composite z-score [3] | composite z-score [4] | composite z-score [5] | composite z-score [6] | composite z-score [7] | composite z-score [8] | composite z-score [9] | composite z-score [10]
1 | C=C(CCCC)C(=O)CC[C@@H](OC(=O)c1ccccc1-c1ccccc1C(=O)O)c1ccc(OCCO)cc1 | -0.873 | 0.0426 (inactive) | -0.185 | -0.125 | 0.437 | 0.121 | -0.102 | 0.684 | 0.876 | 0.829
2 | COC(=O)[C@@]1(Cc2ccc(OC)cc2)[C@H]2c3cc(C(=O)N(C)C)n(Cc4ccccn4)c3C[C@H]2CN1C(=O)c1ccccc1 | 0.972 | 0.655 (inactive) | 0.0674 | 0.293 | 0.89 | 3.14 | 1.03 | -0.0453 | -0.855 | -0.0204
3 | CCOC(=O)C[C@H]1[C@H](OC(=O)c2ccc(C(=O)c3ccccc3)cc2)[C@@H](NC(=O)c2ccccc2)c2cc(OCCCO)ccc2N1C(=O)c1ccc2ccccc2n1 | 0.783 | -0.386 (inactive) | 0.0561 | -0.0187 | 0.418 | 1.53 | 0.612 | 1.33 | -0.284 | 1.05
4 | CC[C@@H]1C=C(C(=O)O)[C@H](c2ccc(Br)cc2)N1S(=O)(=O)c1ccc(C)cc1 | 0.66 | 0.142 (inactive) | 0.167 | -0.0649 | 0.709 | 2.01 | 0.98 | 0.93 | 0.173 | 0.882
5 | COCCOC(=O)N1C(=O)[C@@]2(c3cc(C#CCCO)ccc31)[C@H](C(N)=O)[C@H]1C(=O)O[C@H](c3ccccc3)[C@H](c3ccccc3)N1[C@@H]2c1ccc(O)cc1 | 0.205 | -0.516 (inactive) | -0.159 | -0.118 | 0.463 | 0.387 | 0.505 | 0.0991 | -0.464 | -0.332
6 | C=CC(=C)[C@H]1Oc2ccccc2S(=O)(=O)N2CCC[C@@H]12 | 0 | 0.0556 (inactive) | -0.0588 | -0.156 | -0.293 | -0.284 | -0.0098 | -0.973 | 0.634 | -0.285
7 | [N-]=[N+]=NCc1ccccc1C[C@]1(C(=O)N2CCCCC2)N=C(c2ccc(OCCCO)cc2)O[C@H]1c1ccccc1N=[N+]=[N-] | 0.836 | -0.602 (inactive) | 0.194 | 0.0097 | 0.593 | 2.45 | 0.799 | 1.33 | -0.518 | 1.1
8 | C=CC[C@]1(C(=O)NCCCOC)N=C(c2ccc(OCCCO)cc2)O[C@H]1c1ccccc1CN=[N+]=[N-] | 0.782 | 0.571 (inactive) | 0.119 | -0.0013 | 0.748 | 2.59 | 0.298 | 1.14 | -0.257 | 0.983
9 | CN1C(=O)C2C=CC(C(O)C3CC=CCC3)N(N(c3ccccc3)c3ccccc3)C2C1=O (stereo not given) | -0.197 | 0.0007 (inactive) | 0.0715 | 0.19 | -0.287 | -0.202 | 0.52 | -1.25 | 0.774 | -0.372
10 | C=CC[C@]1(C(=O)NCc2ccccc2)N=C(c2ccc(OCCCO)cc2)O[C@H]1c1ccccc1N=[N+]=[N-] | 0.897 | 1.39 (inactive) | 0.174 | 0.12 | 0.625 | 2.68 | 0.727 | 1.34 | -0.567 | 1.09
11 | O=C(NCCN1CCOCC1)[C@@H]1c2ccccc2C(=O)N(C2CCCCC2)[C@H]1c1ccc(CO)cc1 | 0.349 | -0.118 (inactive) | -0.154 | -0.147 | 0.625 | 1.29 | -0.0871 | 0.68 | -1.08 | 0.31
12 | COCCOC(=O)N1C(=O)[C@@]2(c3cc(C#CCC(C(=O)OC)C(=O)OC)ccc31)[C@H](C(=O)Nc1nc3ccccc3s1)[C@H]1C(=O)O[C@H](c3ccccc3)[C@H](c3ccccc3)N1[C@@H]2c1ccccc1OCCO | 0.893 | 0.259 (inactive) | -0.0343 | -0.0956 | 0.559 | 1.9 | 0.581 | 1.29 | -0.0859 | 1.19
13 | [N-]=[N+]=NCc1ccccc1[C@@H]1OC(c2ccc(OCCCO)cc2)=N[C@]1(Cc1ccccc1)C(=O)NCC(O)CO (stereo not given in full) | 1.05 | 1.57 (inactive) | 0.271 | 0.109 | 0.546 | 3.09 | 1.18 | 1.22 | -0.549 | 0.306
14 | O=C1C[C@@](C(=O)NCCN2CCOCC2)(c2ccc([N+](=O)[O-])cc2)[C@@H](c2ccc(CO)cc2I)N1CC12CC3CC(CC(C3)C1)C2 | -0.091 | 0.0692 (inactive) | 0.0842 | -0.037 | 0.584 | 1.77 | 0.811 | 1.33 | 0.392 | 0.987
15 | COc1ccc([Si](C)(C)[C@H]2[C@H](CCO)O[C@@]3(C(=O)N(Cc4ccc(N(C=O)c5ccccc5)cc4)c4ccccc43)[C@@H]2C)cc1 | 0.598 | -0.12 (inactive) | -0.127 | -0.164 | -0.0062 | 0.407 | -0.33 | -0.852 | -0.957 | 0.538
16 | CCOC(=O)C1=C[C@@H](C(C)(C)C)N(S(=O)(=O)c2ccc(C)cc2)[C@H]1c1ccc(F)cc1 | 0.316 | -0.171 (inactive) | 0.169 | -0.0254 | 0.287 | 1.61 | 0.397 | 1.29 | 0.16 | 0.819
17 | CCOC(=O)C1=CC[C@@H](c2ccccc2)N(S(=O)(=O)c2ccc(C)cc2)[C@H]1c1ccccc1C | 0.767 | -0.663 (inactive) | 0.183 | 0.103 | 0.743 | 0.838 | 0.201 | 0.841 | -0.0352 | 0.705
18 | CCc1cccc(NC(=O)O[C@H]2[C@H](OC(=O)Nc3ccccc3-c3ccccc3)[C@@H](OC(=O)Nc3ccccc3-c3ccccc3)[C@@H](OC)O[C@@H]2CO)c1 | 0.81 | 0.237 (inactive) | 0.13 | -0.0238 | 0.704 | 2.8 | 0.219 | 1.3 | -0.229 | 1.07
19 | COc1cc2c(cc1OC)CN(C(=O)[C@H]1[C@@H]3C(=O)O[C@@H](c4ccccc4)[C@@H](c4ccccc4)N3[C@@H](c3ccc(O)cc3)[C@]13C(=O)Nc1ccc(C#CCCO)cc13)CC2 | 0.184 | 0.274 (inactive) | 0.176 | -0.0474 | 0.213 | 1.46 | 0.127 | 1.24 | 0.077 | 0.964
20 | CC(C)OC(=O)C=C1C[C@@H](c2ccccn2)O[C@@H](c2ccccn2)O1 | -0.47 | 0.92 (inactive) | 0.0942 | -0.12 | 0.775 | 0.407 | 1.32 | 0.216 | 1.49 | -0.333
21 | C=C[C@H](C)[C@@H](OC(=O)Nc1ccc(OC)cc1)c1ccc(O)c2ccccc12 | -0.964 | -0.734 (inactive) | -0.118 | -0.167 | 0.742 | 0.832 | 0.152 | 0.357 | 0.257 | -0.365
22 | C[C@H]1NC(=O)[C@@]23C(=O)N[C@@H](Cc4ccccc4)C2[C@H](C)[C@@]2(C)O[C@H]2C3/C=C/C/C=C\CNC(=O)[C@@H]2CCCN2C1=O (stereo not given in full) | -0.274 | 0.542 (inactive) | -0.229 | -0.14 | 0.507 | 0.0441 | -0.301 | 0.574 | 0.258 | 1.13
23 | OCCCC1=CC(c2cccs2)N(Cc2cc3c(cc2Br)OCO3)CC1 (stereo not given) | 0.252 | 0.027 (inactive) | -0.0044 | -0.147 | 0.509 | 0.713 | 0.242 | 0.242 | -0.0561 | 0.795
24 | NC(=O)NCC#Cc1ccc2c(c1)[C@]1(C(=O)N2)[C@H](c2ccccc2OCCO)N2[C@H](c3ccccc3)[C@H](c3ccccc3)OC(=O)[C@H]2[C@@H]1C(=O)Nc1nc2ccccc2s1 | 0.403 | 0.105 (inactive) | 0.288 | -0.123 | 0.237 | 1.63 | 0.0159 | 1.07 | -0.287 | 0.748
25 | COC(=O)[C@@]1(Cc2ccc(F)cc2)[C@H]2c3cc(C(=O)N(C)C)n(Cc4cc(F)c(F)c(F)c4)c3C[C@H]2CN1C(=O)c1ccccc1 | 0.935 | 0.0144 (inactive) | 0.672 | 0.214 | 0.613 | 2.37 | 0.351 | 1.13 | -0.0618 | 1.13
26 | COC(=O)[C@@]1(Cc2ccc(F)cc2)[C@H]2c3cc(C(=O)N4CCCC4)n(CCCNc4ncc(C(F)(F)F)cc4Cl)c3C[C@H]2CN1C(=O)c1ccccc1 | 0.357 | -0.585 (inactive) | 0.69 | 0.362 | 0.728 | 2.01 | -0.252 | 0.541 | 0.197 | 0.625
27 | CC(C)c1ccc(NN2C(C(O)c3ccc(B(O)O)cc3)C=CC3C(=O)N(c4ccccc4)C(=O)C32)cc1 (stereo not given) | 0.958 | -0.852 (inactive) | 0.216 | 0.0571 | 0.493 | 2.32 | 0.681 | 1.26 | -1.06 | 1.06
28 | COCCOC(=O)N1C(=O)[C@@]2(c3ccccc31)[C@H](C(=O)N1CCc3cc(OC)c(OC)cc3C1)[C@H]1C(=O)O[C@H](c3ccccc3)[C@H](c3ccccc3)N1[C@@H]2c1ccc(OCCO)cc1 | 0.843 | -0.386 (inactive) | -0.0343 | -0.0903 | 0.486 | 2.59 | 0.953 | 1.32 | 0.417 | 1.09
29 | C=CCC(OC(C)=O)[C@@H]1[C@@H](N(Cc2cc3ccccc3o2)C(=O)c2cccc3ccccc23)c2cc(OCCCO)ccc2N1C(=O)c1ccc(-c2ccccc2)cc1 (stereo not given in full) | 0.236 | -0.418 (inactive) | 0.0779 | -0.113 | -0.0159 | 0.317 | -0.187 | 0.195 | 0.107 | -0.505
